Screening results deposited in PubChem by National Center for Advancing Translational Sciences (NCATS).
Hits are enriched below; roughly 4.3% of the tested compounds scored in any of these assays.
GLP-1R inv ag: acts as inverse agonist at human GLP-1 receptor | P43220 | HEK293 GLP-1R CRE-luciferase, luminescence, 24 h; GLP-1R form is constitutively active | Potency, µM (highest dose often 38.3 µM), usual class: inhibitors | 410,000 tested, 1.6% active; further: nearly all actives have a fitted effect of over 55% in size
Target sequence (P43220 whole entry, looked up): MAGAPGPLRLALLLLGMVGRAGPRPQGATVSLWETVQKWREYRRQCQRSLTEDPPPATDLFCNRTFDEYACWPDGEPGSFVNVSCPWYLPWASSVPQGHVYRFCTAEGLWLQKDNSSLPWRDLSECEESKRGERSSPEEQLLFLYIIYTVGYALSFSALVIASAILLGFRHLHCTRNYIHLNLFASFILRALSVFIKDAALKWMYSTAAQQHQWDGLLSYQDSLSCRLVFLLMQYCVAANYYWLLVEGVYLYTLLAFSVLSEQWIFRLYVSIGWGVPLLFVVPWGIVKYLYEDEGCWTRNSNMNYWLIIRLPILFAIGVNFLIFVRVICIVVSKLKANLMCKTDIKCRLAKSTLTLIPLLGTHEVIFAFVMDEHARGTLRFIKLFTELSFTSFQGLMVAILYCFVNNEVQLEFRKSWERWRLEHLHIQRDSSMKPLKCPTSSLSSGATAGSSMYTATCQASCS
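HEK293 cells stably co-expressing a cAMP-responsive luciferase reporter and constitutively active GLP-1R were seeded, incubated 12 h, then exposed to compounds for 24 h at 37 C. Luminescence was read 12 min after detection reagent; inverse agonists lower signal.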
D3 ag: D3 dopamine receptor (human) agonism; 410,000 tested, 0.58% active; P35462; max activation, %; D3R DiscoveRx beta-arrestin cells, luminescence, 90 min; in the data active means max activation above about 30%
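Agonist mode: compounds and dopamine controls were applied to plated cells for 90 min at 37 degrees C after an overnight attachment at 1500 cells/well. Luminescent read-out followed 30 - 60 minutes at room temperature with DiscoveRx detection reagent.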
GLP-1R agonist: activates the human GLP-1 receptor; P43220; HEK293 GLP-1R CRE-luciferase, luminescence, 4-6 h; cells express a hypersensitive GLP-1R form; Potency, µM (series often up to 45.6 µM), usual class: activators; 380,000 tested, 0.007% active; AID 624172
DRD3 antagonist: D3 dopamine receptor (human) antagonism; P35462; D3R cells, DiscoveRx beta-arrestin luminescence, antagonist mode; hits give low values; max response, negative = inhibition, %; 360,000 tested, 2.5% active; AID 652054; in the data active means max response below about -50%; inconclusive means no clear call, values can overlap the other calls
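Cells expressing the human receptor were seeded at 1500 cells/well, incubated overnight at 37 degrees C in 5% CO2, then exposed to library compounds with dopamine controls for 90 minutes at 37 degrees C before luminescent detection.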
Of the large screens only hits and unclear results are named; the others gave an inactive call; ! = not active in a repeat. Unless noted, the call rests on the fitted dose curve; in most records, active means well fitted curve in the direction sought with a large enough effect; inconclusive means small, poorly fitted or top-dose-only effect, or another doubt; inactive means no such curve, though single readings can be large; an effect the other way counts as inactive or inconclusive.

Cc1c(C(=O)Nc2ccccc2)sc2nc(-c3cc4cc(Cl)ccc4oc3=O)[nH]c(=O)c12	none (no result: GLP-1R agonist, DRD3 antagonist)
Cc1ccc(C(=O)N2CCCC(N(C)Cc3ccccc3)C2)s1 (centres undefined)	GLP-1R inv ag inconclusive, DRD3 antagonist -62
CCc1ccccc1NC(c1nnc(-c2cccc(F)c2)o1)c1ccc(F)cc1Cl (centres undefined)	GLP-1R inv ag 11µM (no result: GLP-1R agonist, DRD3 antagonist)
Cc1c(NC(=O)CN2CCN(c3ccccc3)CC2)c(=O)n(-c2ccccc2)n1C	none
O=C(O)CCNc1ccc(NCCC(=O)O)c2c1C(=O)c1ccccc1C2=O	GLP-1R inv ag inconclusive, DRD3 antagonist -82
O=C(Nc1ccccc1)N(Cc1ccccc1)Cc1ccccc1	none
CCOC(=O)Cc1ccc(NC(=O)NCc2c(-n3cccc3)sc3c2CCCC3)cc1	none (no result: GLP-1R agonist, DRD3 antagonist)
O=C(Nc1ccc(Cl)cc1)Nc1cccc(C(=O)O)c1	GLP-1R inv ag 1µM
CCc1sc(C(=O)Nc2ccc(NC(C)=O)cc2)cc1C	none
CCN(CC)C(=O)NC1CCCCCCC1	none
CCOC(=O)c1cnc(-n2nc(C)cc2C)nc1NNc1ncc(-c2ccccc2)cn1	GLP-1R inv ag inconclusive
CCOc1ccc(NC(=O)C2CCCN(S(=O)(=O)c3c(C)noc3/C=C/N(C)C)C2)cc1 (centres undefined)	none (no result: GLP-1R agonist, DRD3 antagonist)
CCOC(=O)c1cc2c(C)n(-c3ccc(N(C)C)cc3)c(C)c2cc(C(=O)OCC)c1=O	D3 ag 57
Cc1nccn1CC1CCc2c(c3ccccc3n2C)C1=O (centres undefined)	GLP-1R agonist inconclusive
CSc1ccc(CN2CCN(Cc3ccccc3)C(CCO)C2)cc1 (centres undefined)	GLP-1R inv ag inconclusive, DRD3 antagonist inconclusive
O=C1C2C3CCCC3=C3CCCC3C2C(=O)N1c1cccc(Cl)c1 (centres undefined)	GLP-1R inv ag 3.5µM
O=C(NNC(=O)C12CC3CC(CC(C3)C1)C2)c1ccccc1O	GLP-1R inv ag inconclusive
CC(=O)OCC(=O)[C@@]1(O)[C@H](C)C[C@H]2[C@@H]3C[C@H](F)C4=CC(=O)C=C[C@]4(C)[C@H]3[C@@H](O)C[C@@]21C	none (no result: GLP-1R inv ag, GLP-1R agonist, DRD3 antagonist)
O=C(NC1CCCC1)C1C(c2ccc(C(F)(F)F)cc2)=Nc2ccccc2N1C(=O)c1cccc(C(F)(F)F)c1 (centres undefined)	GLP-1R inv ag inconclusive (no result: GLP-1R agonist)
O=[N+]([O-])c1ccc(CN2CCC(Cc3ccccc3)CC2)cc1	GLP-1R inv ag inconclusive, DRD3 antagonist inconclusive
O=C1OC(c2ccccc2)=NC12CC2c1ccc(Cl)cc1 (centres undefined)	DRD3 antagonist -73
COc1ccc(N2CCN(Cc3nc4c(c(=O)[nH]c(=O)n4C)n3Cc3ccccc3C)CC2)cc1	none (no result: GLP-1R agonist, DRD3 antagonist)
Cc1cccc(C)c1-n1ncc(C(=O)Nc2ccc3c(c2)OCCO3)c1C1CCN(C(=O)OC(C)(C)C)CC1	none (no result: GLP-1R agonist, DRD3 antagonist)
CCOc1cc(C#N)c(NC(=O)c2cccc(S(=O)(=O)N3CCOCC3)c2)cc1OCC	none (no result: GLP-1R agonist, DRD3 antagonist)
CCCOc1cccc(C2c3c(oc4ccccc4c3=O)C(=O)N2c2nncs2)c1 (centres undefined)	D3 ag 56.0 (no result: GLP-1R agonist, DRD3 antagonist)
Cc1cc(C)cc(Nc2nc(-c3ccc(S(=O)(=O)N4CCCC4)cc3)cs2)c1	GLP-1R inv ag 3.5µM
CCOc1ccc(C2c3c(oc4ccccc4c3=O)C(=O)N2Cc2ccc3c(c2)OCO3)cc1 (centres undefined)	none (no result: GLP-1R agonist, DRD3 antagonist)
COc1ccc(C(=O)NC(=S)Nc2cc3oc4ccccc4c3cc2OC)cc1	D3 ag 31
Cc1nn2c(NCC(C)C)c3c(nc2c1-c1ccccc1)CCC3	none
C#C[C@]1(O)CC[C@H]2[C@@H]3CCc4cc(OC)ccc4[C@H]3CC[C@@]21C	D3 ag 30.0!
CN(CCOc1ccccc1)Cc1ccccc1	DRD3 antagonist -117
CCn1c2ccccc2c2cc(/C=N/n3c(-c4cc(C)[nH]n4)n[nH]c3=S)ccc21	GLP-1R inv ag 2.51µM
Cc1csc(NC(=S)NC(=O)c2ccccc2)n1	GLP-1R inv ag 3.55µM
CC1CN(S(=O)(=O)c2cccc(C(=O)OCc3cc(=O)oc4cc(O)ccc34)c2)CC(C)O1 (centres undefined)	DRD3 antagonist -56
CC1CC(C)CN(S(=O)(=O)c2ccc(C(=O)Nc3nnc(-c4cccs4)o3)cc2)C1 (centres undefined)	GLP-1R inv ag inconclusive
O=C(NCCCN1CCN(c2ccc(F)cc2)CC1)Nc1ccccc1Cl	GLP-1R inv ag inconclusive (no result: DRD3 antagonist)
CC(C)COc1cccc(-c2cc(C(=O)N/N=C/c3ccncc3)c3ccccc3n2)c1	D3 ag 34
CCOC(=O)C1(Cc2ccccc2)CCN(Cc2cnn(-c3ccccc3)c2)CC1	GLP-1R inv ag inconclusive, DRD3 antagonist -63
O=C(Nc1cccc(C(F)(F)F)c1)c1cccnc1N1CCCC1	GLP-1R inv ag 11µM
CCOC(=O)NC1(C(F)(F)F)NC(=O)N(c2ccc(C)c(C)c2)C1=O (centres undefined)	none (no result: DRD3 antagonist)
COc1ccccc1Cc1c(C2CCCCC2)nc2ccc(Cl)cn12	GLP-1R inv ag 3.55µM, DRD3 antagonist inconclusive
COc1ccccc1N1CCN(C(=O)Cc2c(C(=O)O)c(C)cn2C)CC1	none (no result: GLP-1R agonist, DRD3 antagonist)
CCC(Sc1nc(C)cc(C)n1)C(=O)Nc1cc(C)on1 (centres undefined)	DRD3 antagonist -53
O=S1(=O)[C@H]2C[C@H](CO)O[C@@]2(CO)CN1Cc1ccc(-c2ccc(F)cc2)cc1	D3 ag 31
O=C(c1ccccc1)c1ccc(OCC(O)CNCc2ccc(F)cc2)cc1 (centres undefined)	GLP-1R inv ag inconclusive
Cc1cccn2c(=O)c3cc(C#N)c(=O)n(-c4nnc(SCc5ccc(F)cc5)s4)c3nc12	none (no result: GLP-1R agonist, DRD3 antagonist)
Cc1nc(N2CCN(C(=O)c3ccco3)CC2)c(C#N)c2c1CCCC2	none
Cc1cccc(NC(=O)c2cc(S(=O)(=O)N3CCc4ccccc43)ccc2F)c1C	GLP-1R inv ag inconclusive (no result: GLP-1R agonist, DRD3 antagonist)
CCCNC(=O)Cn1nc(C)c2c(C)n(-c3ccccc3)nc2c1=O	none (no result: GLP-1R agonist, DRD3 antagonist)
O=C(/C=C/c1cccc([N+](=O)[O-])c1)n1cnc2ccccc21	DRD3 antagonist -104
CCOC(=O)CS(=O)(=O)c1nc(-c2ccccc2)cc(C(F)(F)F)n1	GLP-1R inv ag inconclusive, DRD3 antagonist -69
O=C1Cc2ccccc2Sc2c(OCCN3CCCCC3)cccc21	GLP-1R inv ag inconclusive, DRD3 antagonist -65
Cc1cc(O)c2c(O)c3c(O)cccc3cc2c1	none (no result: GLP-1R inv ag, DRD3 antagonist)
COC(=O)c1ccc(CNC(=O)CNc2cc(C(F)(F)F)ccc2N2CCOCC2)cc1	DRD3 antagonist -56.6
CSc1cccc(CN2CCN(Cc3ccc(F)c(F)c3)C(CCO)C2)c1 (centres undefined)	GLP-1R inv ag inconclusive, DRD3 antagonist -63
Cc1cc(NC(=O)N2CCC(CN3CCOCC3)CC2)ccc1Br	none (no result: GLP-1R agonist, DRD3 antagonist)
Cc1cccc(C)c1OCc1cn(CC(=O)c2ccc(O)cc2)nn1	DRD3 antagonist -61
O=C(CCl)N1CCN(S(=O)(=O)c2ccc3ccccc3c2)CC1	GLP-1R inv ag 10µM
COc1ccc(Cl)cc1NC(=O)CSc1cn(CC(=O)N2CCCCCC2)c2ccccc12	GLP-1R inv ag inconclusive (no result: GLP-1R agonist, DRD3 antagonist)
